Compound activity as filed in PubChem BioAssay.
Compounds with a hit are over-represented: about 21% of the library has one in this group of screens.
CHX counter = Cycloheximide Counterscreen for Small Molecule Inhibitors of Shiga Toxin | cell reporter, cycloheximide protein synthesis inhibition counterscreen | max response, % | hit rate 12% among 300,000 | AID 2314, 2010; in the data active = max response mostly above about 13%, no sharp cut-off; inactive = mostly below about 14%; also: read at 38.3 µM for the half of the compounds with a filed dose; 0% is about no effect
NS1 inh = qHTS Assay for Inhibitors of Influenza NS1 Protein Function; Potency, µM (titrated, usually from 46.1 µM), inactives show at the top dose activity, positive = more growth; hit rate 0.4% among 270,000; calls by dose curve; also: potency is read from the fitted curve at half-maximal effect; actives are rising curves; nearly all actives have a fitted effect of over 50% in size
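Growth recovery, yeast-based: influenza A NS1 expressed in S. cerevisiae causes slow growth, and suppressors are detected by OD600. The parent strain without NS1 is used as positive control.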
Shiga inhibitor = A qHTS for Small Molecule Inhibitors of Shiga Toxin; hit rate 9.2% among 290,000; inhibition, % at 38.7 µM; Vero cells, Shiga toxin protein synthesis inhibition reporter; in the data active = inhibition mostly above about 28%, no sharp cut-off; inactive = mostly below about 43%; also: 0% is about no effect
Pf growth 96h = Primary qHTS for delayed death inhibitors of the malarial parasite plastid, 96 hour incubation. hit rate 6.9% among 320,000. P. falciparum luciferase reporter growth, 96 h. Potency, µM (doses to about 28.7 µM), for inactives: at the top dose activity change, negative = inhibition, usual class: inhibitors. AID 504834, 2011; also: potency is read from the fitted curve at half-maximal effect; % is scaled to controls: 0 for no effect and ±100 for the full control effect
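Two parasite generations (96 h, 37 C, 5% CO2) of compound exposure in infected erythrocytes (0.05% parasitemia, 2% hematocrit). Luciferase-reporter P. falciparum; decreased luminescence indicates inhibited growth, aimed at apicoplast-acting delayed death.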
Pf growth 48h = Primary qHTS for delayed death inhibitors of the malarial parasite plastid, 48 hour incubation. P. falciparum luciferase growth in erythrocytes, 48 h. Potency, µM (titrated, usually from 28.7 µM), without a hit: top-dose activity change, negative = inhibition, hits mostly inhibitors. hit rate 5.9% among 310,000. AID 504832, 2011; also: potency is read from the fitted curve at half-maximal effect; % is scaled to controls: 0 for no effect and ±100 for the full control effect
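Here the parasites carry a stable luciferase gene and grow inside erythrocytes in Albumax-based RPMI medium with compound for one erythrocytic cycle. Activity is scored as loss of luminescent signal.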
Giardia FBPA inh = qHTS Assay for Inhibitors of Fructose-1,6-bisphosphate Aldolase from Giardia Lamblia | purified Giardia FBPA | Potency, µM (highest dose often 59.6 µM), inactives show at the highest dose activity, negative = inhibition, usual class: inhibitors | hit rate 0.71% among 290,000 | AID 2451, 2010; also: potency is read from the fitted curve at half-maximal effect; % is scaled to controls: 0 for no effect and ±100 for the full control effect; nearly all actives have a fitted effect of over 55% in size
Target sequence (A8B2U2 whole entry, looked up): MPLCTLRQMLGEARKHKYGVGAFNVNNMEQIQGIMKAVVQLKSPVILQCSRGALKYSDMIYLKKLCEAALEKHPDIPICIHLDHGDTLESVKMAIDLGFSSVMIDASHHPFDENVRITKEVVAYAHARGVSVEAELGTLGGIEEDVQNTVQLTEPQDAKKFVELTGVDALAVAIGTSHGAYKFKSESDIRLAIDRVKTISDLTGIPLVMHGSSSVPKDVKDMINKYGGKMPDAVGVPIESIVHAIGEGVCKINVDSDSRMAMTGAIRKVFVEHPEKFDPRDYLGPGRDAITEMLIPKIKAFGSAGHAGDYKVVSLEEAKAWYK
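40 nM FBPA preincubated 10 min at RT with compound (up to 57.5 uM final), then substrate plus GAPDH/TPI/NAD/arsenate coupling and diaphorase/resazurin added. Fluorescence read after 20 min at RT, 525/598 nm.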
Numbers without * were called inactive; u = inconclusive; x = not tested or not shown; [ ] = another dose, or the depositor's remark. Unless noted, calls follow the shape of the dose curve; as a rule, active = well fitted curve in the direction sought with a large enough effect; inconclusive = small, poorly fitted or top-dose-only effect, or another doubt; inactive = no such curve, though single readings can be large; an effect the other way counts as inactive or inconclusive.

SMILES	CHX counter	NS1 inh	Shiga inhibitor	Pf growth 96h	Pf growth 48h	Giardia FBPA inh
O=C(Nc1ccc2oc(-c3ccccc3F)nc2c1)c1ncn[nH]1	52.1*	3.4%	79.8*	159.0%	x	9.0%
O=C(Nc1ccc2nc(-c3cccnc3)[nH]c2c1)C12CC3CC(CC(C3)C1)C2	10.6	2.6%	71.1	-26.1%	11.7µM*	5.6%
Cc1ccccc1-n1c(SCC(=O)c2c(N)n(C3CC3)c(=O)[nH]c2=O)nnc1N1CCOCC1	x	x	x	13.1µM*	u	x
CC(=O)N(/N=C1/C(=O)Nc2ccccc21)c1ccccc1	28.1*	-10.7%	43.9*	154.6%	103.7%	-0.8%
Cc1nn2c(=O)c(NC(=O)c3ccc(Cl)cc3)cnc2s1	35.9*	x	52.3*	17.3%	3.6%	3.5%
CCCCCCCCCCCCCCCCCC(=O)OCC(C)O (configuration not stated)	-1.8	x	-2.1	-3.0%	-0.9%	-11.4%
COC(=O)CCCC1=CC2=C(c3ccccc3)C(=O)C(C)(OC(=O)C3CCCC3)C(=O)C2=CN1CC1CC1 (configuration not stated)	0.3	1.6%	14.3	8.28µM*	u	u
CCOc1ccc(C(=O)NCc2ccco2)cc1OCC	-1.9	7.9%	20.8	181.4%	0.0%	4.8%
C/C(CC(=O)Nc1ccccn1)=N\NC(=O)c1ccc([N+](=O)[O-])cc1Cl	-2.6	-28.8%	8.0	u	-0.8%	-11.8%
CCCN(CCC)CCCNc1ccc(C(=O)Nc2cccc(OC)c2)cc1[N+](=O)[O-]	-3.9	x	13.5	12.5%	1.47µM*	-3.2%
Cc1ccc(NS(=O)(=O)c2cccc(C(=O)N(C)Cc3cccs3)c2)cc1	x	x	x	1.8%	2.5%	x
COc1cccc(-c2nc3ccc([N+](=O)[O-])cc3o2)c1	12.5	x	29.4*	0.3%	58.5%	6.0%
COc1ccc(OC)c(-c2cc(C(=O)NCc3cccs3)no2)c1	-0.4	-42.2%	24.1	u	u	-1.3%
Fc1ccc(-c2nc3n(n2)Cc2ccccc2-3)cc1	42.2*	-9.8%	66.2*	x	41.8%	-20.8%
O=C(CN1C(=O)/C(=C/c2ccccc2F)SC1=S)NC1C=CS(=O)(=O)C1 (configuration not stated)	-1.4	18.4%	-4.6	4.3%	-0.6%	0.0%
CCOC(=O)C1=C(C)OC(N)=C(C#N)C1c1cc2c(cc1Br)OCO2 (configuration not stated)	6.1	-64.2%	-15.1	50.3%	-3.4%	-23.2%
CC(C)NC(=S)N/N=C1\CCCCC1C1CCCCC1 (configuration not stated)	-5.3	-13.0%	15.3	3.29µM*	x	24.1%
COC(=O)c1ccc(CO/N=C/c2ccc(OC)cc2OC)cc1	-8.5	-7.4%	13.2	0.3%	0.0%	10.2%
O=C(NC1=NCCS1)c1ccccc1	16.8	2.4%	19.9	u	67.8%	-1.2%
O=C(O)c1cnc2ccccc2n1	-3.6	-36.0%	-15.6	10.8%	15.0%	-10.9%
COc1ccc(OC)c(Nc2nc(-c3cccs3)cs2)c1	23.1*	u	16.8	x	0.6%	-10.4%
O=C(Nc1ccccn1)c1cccnc1	-2.0	2.4%	12.1	x	11.4%	3.8%
Cc1ccc(CSc2ncnc3c2cnn3Cc2ccccc2)cc1	-4.5	-5.2%	-11.4	x	-1.6%	6.9%
Cc1ccc(S(=O)(=O)OCC(=O)O)cc1	x	0.0%	x	x	x	x
CC1=C(O)C(=O)C=C2C1=CC=C1[C@]2(C)CC[C@@]2(C)C3C[C@](C)(C(=O)O)CC[C@@]3(C)CC[C@@]12C (some centres not stated)	x	x	x	x	x	-22.1%
O=C1C2CC=CCC2C(=O)N1c1ccc(OCC(O)Cn2nnc3ccccc32)cc1 (configuration not stated)	-2.2	-11.3%	-9.3	14.7µM*	x	4.8%
O=C(Nc1ccc(NC(=O)C2CC2)cn1)c1ccccc1Cl	33.3*	-3.4%	49.5*	x	69.8%	19.6%
COc1cc(OC)cc(N(C(=O)CNC(=O)c2cccs2)C(C(=O)NCC2CCCO2)c2ccccc2)c1 (configuration not stated)	-2.3	-6.2%	-3.7	u	5.86µM*	-0.1%
C#CCOCCOCCOCCNc1nc(N2CCN(C(=O)CCCCCCCCCCNC(=O)[C@@H](CCC(=O)O)n3cc(CCCCCN)nn3)CC2)nc(N2CCN(C(=O)CCCCCCCCCCNC(=O)[C@H](CO)n3cc(CCCSC)nn3)CC2)n1	x	x	x	u	4.65µM*	x
